The text below walks through data of PubChem BioAssay (EPA / NIEHS).

Inconclusive results are not listed. Activity calls are given as the source filed them. Rule for the calls: active = hit-call score of the fitted dose curve at least 0.9, where 1 is the maximum; inconclusive = response in the unintended direction; inactive = score below 0.9.

The target of this assay is Glycogen synthase kinase-3 beta (Homo sapiens) (UniProt P49841). The assay can be described thus: NVS_ENZ_hGSK3b: NovaScreen (NVS) Enzymatic Assay for human Glycogen Synthase Kinase-3 beta (GSK3b) (AID 2283165). An outline of the steps: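 Recombinant enzyme with specific fluorescent substrate, 1 h, product separated by electrophoretic mobility shift. Primary duplicate screen at 25 uM; actives (e.g. 30% inhibition) followed in singleton concentration-response to 50 uM. Signal loss fitted versus DMSO.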
Glycogen synthase kinase-3 beta (Homo sapiens), sequence (P49841 whole entry, looked up): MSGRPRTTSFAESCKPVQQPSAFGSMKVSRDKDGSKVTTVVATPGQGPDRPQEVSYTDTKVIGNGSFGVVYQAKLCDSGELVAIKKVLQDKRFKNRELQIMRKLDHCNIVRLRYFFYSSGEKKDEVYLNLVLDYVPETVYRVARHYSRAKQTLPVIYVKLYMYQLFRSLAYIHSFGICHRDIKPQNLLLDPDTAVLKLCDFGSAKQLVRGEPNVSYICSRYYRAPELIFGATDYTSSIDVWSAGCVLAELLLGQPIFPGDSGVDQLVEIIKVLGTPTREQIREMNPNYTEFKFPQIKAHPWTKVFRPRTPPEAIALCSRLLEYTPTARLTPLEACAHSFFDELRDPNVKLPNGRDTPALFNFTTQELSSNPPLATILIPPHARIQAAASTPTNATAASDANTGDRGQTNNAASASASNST
`CCCc1cc(=O)[nH]c(=S)[nH]1`: the compound was called inactive.
Take `O=c1c(O)c(-c2ccc(O)c(O)c2)oc2cc(O)cc(O)c12`: the AC50 is 0.073 µM (active).
In the case of `CC(=O)C(C)=CC1C(C)=CCCC1(C)C` (centres undefined), the compound was called inactive.
Same read-out and setting: for `CC(=O)Oc1ccccc1C(=O)O` the value was “inactive”; for `CC(C)c1ccc(C(=O)N=C(N)N)cc1S(C)(=O)=O`, “inactive”.
As to `Nc1ccccc1N`, the AC50 is 22.3 µM (active).
Take `O=[N+]([O-])C(CO)(CO)CO`: the compound was classed as inactive.
The same measure, in the same setting: under `NS(=O)(=O)c1cc2c(cc1Cl)NCNS2(=O)=O` stands “inactive”.
Consider `CCCCCCCCCCO`, for which the call was inactive.
Same read-out and setting: under `CCCCc1ccc2c(n1)[C@@H](c1ccc(OC)cc1C[C@H](C)C(=O)O)[C@H](C(=O)O)[C@H]2c1ccc2c(c1)OCO2` stands “inactive”; under `FC(F)(F)C(F)(F)C(F)(F)C(F)(F)C(F)(F)C(F)(F)CCI`, “inactive”; under `NCCO`, “inactive”.
Turning to `C=CCOC(=O)c1ccccc1C(=O)OCC=C`, the call was inactive.
`C=CCc1ccc(O)c(OC)c1`: the compound was called inactive.
The same measure, in the same setting: under `Cc1ccc(N(C)C)cc1` stands “inactive”.
As for `CCc1c(C(=O)NN2CCCCC2)nn(-c2ccc(Cl)cc2Cl)c1-c1ccc(Br)cc1`, the compound was classed as inactive.
Still for that read-out and setting: for `O=C(OCCCCCOC(=O)c1ccccc1)c1ccccc1` the value was “inactive”; for `CCOc1ccc2c(c1)C(C)=CC(C)(C)N2`, “inactive”; for `NC(=O)Cn1c(=O)cc(CCN2CCN(c3nccc4sccc34)CC2)c2ccc(F)cc21`, “inactive”.

What is called AC50 is the midpoint of the concentration-response curve, whichever way the signal moves.
